Reference: PubChem BioAssay AID720594 (Broad Institute, 2013)
Entries with a potency or affinity are not part of this list. Values without a mark were called inactive. Active and inactive are the calls of the source.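 How the source made its calls: active means falling ATP light signal with a fitted half-maximal concentration at most twice the highest valid tested dose; inconclusive means flat fit with moderate signal loss, or poor fit; inactive means the rest.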

Experiment: HepG2 hepatoma cell cytotoxicity, dose response, cytotoxicity control, CellTiter-Glo luminescence, dry powder, set 3 (AID 720594)
Conditions: HepG2 viability, ATP luminescence, 72 h; series mostly up to 26 µM; activity change, negative = cytotoxicity: at the top concentration
For `O=C(Nc1nc(-c2ccncc2)cs1)c1ccco1`, the “activity change, negative = cytotoxicity” value was -15.6%. With `Cc1ccc(C(=O)Nc2nc(-c3ccccn3)cs2)cc1S(=O)(=O)N1CCOCC1` the “activity change, negative = cytotoxicity” value was -14.4%. For `c1ccc(-c2nc(-c3ccncc3)n[nH]2)nc1`, the outcome was “inactive”. With `Cc1nnc(NC(=O)c2ccc(S(=O)(=O)N3CCCCC3)cc2)o1` the “activity change, negative = cytotoxicity” value was -22%. With `O=C(CSc1ccc(-c2ccccn2)nn1)Nc1ccccc1` the “activity change, negative = cytotoxicity” value was -17.6%. In the case of `CC1CCN(S(=O)(=O)c2ccc(C(=O)Nc3nnc(C4CC4)o3)cc2)CC1`, the “activity change, negative = cytotoxicity” value is reported as -15.2%. For `Cc1ccc(C(=O)Nc2nc(-c3ccccc3)cs2)o1`, the “activity change, negative = cytotoxicity” value was -10.1%. With `CCCCC(=O)NC(c1ccco1)c1ccc2cccnc2c1O` (centres undefined) the “activity change, negative = cytotoxicity” value was -22.8%. In the case of `O=C(CSc1ccc(-c2ccccn2)nn1)Nc1nccs1`, the “activity change, negative = cytotoxicity” value is reported as -13.9%. With `CC1CCN(S(=O)(=O)c2ccc(C(=O)Nc3nnc(-c4ccccn4)o3)cc2)CC1` the “activity change, negative = cytotoxicity” value was -20.6%. In the case of `O=C(CSc1ccc(-c2ccccn2)nn1)N1CCCC1`, the “activity change, negative = cytotoxicity” value is reported as -17.5%. In the case of `Nc1nc(-c2ccccn2)nc(N)c1Cc1ccc(Cl)cc1Cl`, the “activity change, negative = cytotoxicity” value is reported as 1.32%. With `COC(=O)Cc1cc(=O)n(-c2nc3ccccc3[nH]2)[nH]1` the “activity change, negative = cytotoxicity” value was -21.4%. For `O=C(Nc1nc(-c2ccccn2)cs1)c1ccc(S(=O)(=O)N2CCOCC2)cc1`, the “activity change, negative = cytotoxicity” value was -3.41%. For `O=C(Cc1ccccc1)NC(c1ccco1)c1ccc2cccnc2c1O` (centres undefined), the “activity change, negative = cytotoxicity” value was -14.6%. With `CC1CC(C)CN(S(=O)(=O)c2ccc(C(=O)Nc3nnc(C4=COCCO4)o3)cc2)C1` (centres undefined) the “activity change, negative = cytotoxicity” value was -19.5%. With `Cc1cccc(NC(=O)CSc2ccc(-c3ccccn3)nn2)c1C` the “activity change, negative = cytotoxicity” value was 4.57%. In the case of `Cc1ccc(S(=O)(=O)CCc2nnc(NC(=O)c3ccccc3)s2)cc1`, the “activity change, negative = cytotoxicity” value is reported as -8.3%. With `O=C(CSc1n[nH]c(-c2ccccn2)n1)Nc1ccc(Cl)cc1` the “activity change, negative = cytotoxicity” value was -14.9%.
